Data on two molecules can be found in PubChem BioAssay AID602198 (NMMLSC, 2012).

The assay is described as follows: yeast V-ATPase proton pumping modulator potency, dose response, S. cerevisiae, pHLuorin, cherry pick 2 (AID 602198). The conditions noted are these: pHLuorin vacuolar pH fluorescence; series mostly up to 33.1 µM.

Entries with a potency or affinity are not part of this list. The source made the active and inactive calls. The rule behind the calls is not given here.

As for `COc1ccc(N2C(=O)/C(=C/c3ccc(C)o3)C(=O)NC2=S)cc1`, the molecule was classed as inactive.

Consider `Cc1ccsc1/C=C1\C(=O)NC(=S)N(C)C1=O`, for which the call was inactive.
